Laboratory results reported in the supplement of paper PMC8728848.
About 410 targets per protein were measured; listed, in parts, are those with the strongest signals and a random draw of the rest.

Key:
Experiment in all cases: glycan array binding signal (z-score within array); higher = stronger binding
Settings in all cases: glycan notation: IUPAC condensed, linker removed
[1] = molecular target: Fuc(a1-2)Gal(b1-4)Glc
Method in brief: (§1)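 Glycan array data were curated from 3228 arrays in the Consortium for Functional Glycomics database and kept only where the protein sequence was available. Glycan names were converted to IUPAC-condensed notation, and columns mapping to the same glycan were averaged. The binding signal is a within-array Z-score, averaged across arrays of the same protein sequence at different concentrations or buffers and across linkers. Negative Z-scores can be read as non-binding.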

[2] = molecular target: Fuc(a1-2)Gal(b1-4)[Fuc(a1-3)]GalNAc(b1-3)Gal(b1-4)[Fuc(a1-3)]GlcNAc
Method in brief: as §1

[3] = molecular target: Fuc(a1-2)[Gal(a1-3)]Gal(b1-4)GlcNAc
Method in brief: as §1

[4] = molecular target: Fuc(a1-2)[GalNAc(a1-3)]Gal(b1-4)GlcNAc
Method in brief: as §1

[5] = molecular target: Fuc(a1-3)[Gal(b1-4)]GlcNAc(b1-4)Gal(b1-4)[Fuc(a1-3)]GlcNAc
Method in brief: as §1

[6] = molecular target: Fuc(a1-4)GlcNAc
Method in brief: as §1

[7] = molecular target: Gal(a1-3)Gal(b1-4)GlcNAc
Method in brief: as §1

[8] = molecular target: Gal3S(b1-4)GlcNAc6S
Method in brief: as §1

[9] = molecular target: Gal3S6S(b1-4)GlcNAc
Method in brief: as §1

[10] = molecular target: Gal3S6S(b1-4)GlcNAc6S
Method in brief: as §1

[11] = molecular target: Gal4S6S(b1-4)GlcNAc
Method in brief: as §1

[12] = molecular target: GalNAc(a1-3)Gal
Method in brief: as §1

[13] = molecular target: GlcNAc(b1-3)[GlcNAc(b1-4)][GlcNAc(b1-6)]GlcNAc
Method in brief: as §1

[14] = molecular target: GlcNAc(b1-4)[GlcNAc(b1-6)]GalNAc
Method in brief: as §1

[15] = molecular target: Kdn(a2-3)Gal(b1-3)GlcNAc
Method in brief: as §1

[16] = molecular target: Man(a1-2)Man(a1-2)Man(a1-3)Man
Method in brief: as §1

[17] = molecular target: Man(b1-4)GlcNAc
Method in brief: as §1

[18] = molecular target: Neu5Ac(a2-3)Gal(b1-3)[Fuc(a1-4)]GlcNAc(b1-3)Gal(b1-4)[Fuc(a1-3)]GlcNAc
Method in brief: as §1

[19] = molecular target: Neu5Ac(a2-3)Gal(b1-4)GlcNAc(b1-3)Gal(b1-4)GlcNAc
Method in brief: as §1

[20] = molecular target: Neu5Ac(a2-3)Gal(b1-4)[Fuc(a1-3)]GlcNAc(b1-3)Gal(b1-4)[Fuc(a1-3)]GlcNAc(b1-3)Gal(b1-4)[Fuc(a1-3)]GlcNAc
Method in brief: as §1

[21] = molecular target: Neu5Ac(a2-6)GalNAc(b1-4)GlcNAc
Method in brief: as §1

[22] = molecular target: Neu5Gc(a2-6)Gal(b1-4)GlcNAc
Method in brief: as §1

[23] = molecular target: Neu5Gc(a2-6)GalNAc
Method in brief: as §1

[24] = molecular target: Fuc(a1-2)Gal(b1-4)[Fuc(a1-3)]GlcNAc(b1-3)Gal(b1-4)[Fuc(a1-3)]GlcNAc
Method in brief: as §1

[25] = molecular target: Fuc(a1-2)GlcNAc
Method in brief: as §1

[26] = molecular target: Fuc(a1-2)[GalNAc(b1-3)]Gal
Method in brief: as §1

[27] = molecular target: Fuc(b1-3)GlcNAc
Method in brief: as §1

[28] = molecular target: Gal(b1-3)[Fuc(a1-4)]GlcNAc
Method in brief: as §1

[29] = molecular target: Gal(b1-4)GalNAc(a1-3)[Fuc(a1-2)]Gal(b1-4)GlcNAc
Method in brief: as §1

[30] = molecular target: Gal(b1-4)Glc6S
Method in brief: as §1

[31] = molecular target: Gal(b1-4)GlcNAc(b1-2)Man(a1-3)[Gal(b1-4)GlcNAc(b1-2)Man(a1-6)]Man(b1-4)GlcNAc(b1-4)GlcNAc
Method in brief: as §1

[32] = molecular target: Gal(b1-4)GlcNAc(b1-6)[Gal(b1-3)]GalNAc
Method in brief: as §1

[33] = molecular target: Gal3S(b1-4)Glc
Method in brief: as §1

[34] = molecular target: Gal6S(b1-4)Glc6S
Method in brief: as §1

[35] = molecular target: GlcNAc(b1-3)Gal
Method in brief: as §1

[36] = molecular target: Neu5Ac(a2-3)Gal(b1-4)[Fuc(a1-3)]GlcNAc(b1-3)Gal
Method in brief: as §1

[37] = molecular target: Neu5Ac(a2-8)Neu5Ac(a2-8)Neu5Ac(a2-3)[GalNAc(b1-4)]Gal(b1-4)Glc
Method in brief: as §1

B1: HMGB1 (Homo sapiens), P09429 (protein)
chain: MGKGDPKKPRGKMSSYAFFVQTCREEHKKKHPDASVNFSEFSKKCSERWKTMSAKEKGKFEDMAKADKARYEREMKTYIPPKGETKKKFKDPNAPKRPPSAFFLFCSEYRPKIKGEHPGLSIGDVAKKLGEMWNNTAADDKQPYEKKAAKLKEKYEKDIAAYRAKGKPDAAKKGVVKAEKSKKKKEEEEDEEDEEDEEEEEDEEDEDEEEDDDDE
glycan array binding signal (z-score) [1]: -0.488 | glycan array binding signal (z-score) [2]: -0.246 | glycan array binding signal (z-score) [3]: -0.3 | glycan array binding signal (z-score) [4]: -0.269 | glycan array binding signal (z-score) [5]: -0.39 | glycan array binding signal (z-score) [6]: -0.341 | glycan array binding signal (z-score) [7]: -0.418 | glycan array binding signal (z-score) [8]: 3.64 | glycan array binding signal (z-score) [9]: 3.32 | glycan array binding signal (z-score) [10]: 4.75 | glycan array binding signal (z-score) [11]: 3.25 | glycan array binding signal (z-score) [12]: -0.403 | glycan array binding signal (z-score) [13]: -0.309 | glycan array binding signal (z-score) [14]: -0.433 | glycan array binding signal (z-score) [15]: -0.363 | glycan array binding signal (z-score) [16]: -0.413 | glycan array binding signal (z-score) [17]: 0.327 | glycan array binding signal (z-score) [18]: 0.178 | glycan array binding signal (z-score) [19]: 0.045 | glycan array binding signal (z-score) [20]: -0.332 | glycan array binding signal (z-score) [21]: 0.028 | glycan array binding signal (z-score) [22]: 0.015 | glycan array binding signal (z-score) [23]: -0.195

B2: DCIR (Homo sapiens), Q9UMR7 (protein)
chain: MTSEITYAEVRFKNEFKSSGINTASSAASKERTAPHKSNTGFPKLLCASLLIFFLLLAISFFIAFVIFFQKYSQLLEKKTTKELVHTTLECVKKNMPVEETAWSCCPKNWKSFSSNCYFISTESASWQDSEKDCARMEAHLLVINTQEEQDFIFQNLQEESAYFVGLSDPEGQRHWQWVDQTPYNESSTFWHPREPSDPNERCVVLNFRKSPKRWGWNDVNCLGPQRSVCEMMKIHL
glycan array binding signal (z-score) [1]: -0.479 | glycan array binding signal (z-score) [24]: -0.367 | glycan array binding signal (z-score) [25]: -0.484 | glycan array binding signal (z-score) [26]: -0.31 | glycan array binding signal (z-score) [5]: 0.076 | glycan array binding signal (z-score) [27]: -0.551 | glycan array binding signal (z-score) [7]: 0.183 | glycan array binding signal (z-score) [28]: -0.359 | glycan array binding signal (z-score) [29]: -0.129 | glycan array binding signal (z-score) [30]: 0.19 | glycan array binding signal (z-score) [31]: 4.96 | glycan array binding signal (z-score) [32]: -0.161 | glycan array binding signal (z-score) [33]: -0.426 | glycan array binding signal (z-score) [8]: 5.68 | glycan array binding signal (z-score) [10]: 7.43 | glycan array binding signal (z-score) [34]: 4.52 | glycan array binding signal (z-score) [35]: -0.245 | glycan array binding signal (z-score) [36]: -0.071 | glycan array binding signal (z-score) [20]: -0.372 | glycan array binding signal (z-score) [37]: -0.052
